Among the test systems are NCI-H23 lung; NCI-H322M lung; HOP-62 NSCLC; NCI-H460 lung; HOP-92 NSCLC; NCI-H522 lung; A549/ATCC NSCLC; 786-0 renal; COLO 205 colon; DU-145 prostate; K-562 leukemia; MALME-3M melanoma; MDA-MB-231 breast; RXF 393 renal; SF-268 CNS; SF-295 CNS; SF-539 CNS; UACC-257 melanoma; M14 melanoma; HCT-15 colon.
What all share (experiment): NCI-60 one-dose screen, 48 h (100 = growth as untreated, 0 = no growth, -100 = all killed)
What all share (details): 10 µM unless noted

Results on eight compounds are retold here after PubChem BioAssay (NCI).

This is part of a sample that, as a whole, favours compounds with a hit. Of some 83,000 tested, about 20% had one in any assay.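 Cell lines were cultured in 96-well plates, exposed to a single compound concentration, and assessed for percent growth 48 hours later.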 A number with no mark means an inactive call. Active and inactive are the calls of the source. Rule for the calls: active = growth percent below 10; inactive = the rest.

As for `CCOC(=O)c1cnc2c(C)cccc2c1Nc1ccc(C(C)=O)cc1`, the growth with NCI-H23 lung is 32.1%; in the assay with NCI-H322M lung, 42.7%; with HOP-62 NSCLC, -76.6% (active); in the assay with NCI-H460 lung it was -68.6% (active); in the assay with HOP-92 NSCLC it was -1.13% (active); with NCI-H522 lung, -78.5% (active). Moreover, the growth is -60.9% (active) in the assay on A549/ATCC NSCLC; 8.84% (active) with 786-0 renal; -91.5% (active) with COLO 205 colon; 22% in the assay with DU-145 prostate; -21.5% (active) in the assay with K-562 leukemia; -81% (active) in the assay with MALME-3M melanoma. The growth with MDA-MB-231 breast was 11.2%; with RXF 393 renal, -54.5% (active); in the assay on SF-268 CNS it was 43.5%; in the assay on SF-295 CNS, -82.2% (active); in the assay with SF-539 CNS, -44.9% (active); in the assay with UACC-257 melanoma, -58.4% (active). The growth is -67.6% (active) in the assay on M14 melanoma and 0.0229% (active) in the assay with HCT-15 colon.

For `Cc1nc2ccccc2c(/C=C/c2ccc(F)cc2)c1C(N)=O`, the growth is 101% in the assay on NCI-H23 lung; 110% with NCI-H322M lung; 95.2% in the assay with HOP-62 NSCLC; 108% with NCI-H460 lung; 105% in the assay on HOP-92 NSCLC; 94.3% in the assay on NCI-H522 lung. Moreover, the growth with A549/ATCC NSCLC was 97.7%; in the assay with 786-0 renal, 99.8%; in the assay with COLO 205 colon, 114%; in the assay on DU-145 prostate it was 105%; in the assay on K-562 leukemia, 95.8%; with MALME-3M melanoma, 105%. The growth with MDA-MB-231 breast is 92%; in the assay on RXF 393 renal, 106%; with SF-268 CNS it was 96.4%; in the assay on SF-295 CNS it was 102%; in the assay with SF-539 CNS, 102%; in the assay with UACC-257 melanoma, 99.9%. Besides, the growth in the assay on M14 melanoma was 103%; in the assay with HCT-15 colon, 108%.

As for `CCCCC1COc2cccc3c2N1C=C/C3=C\C(=O)N(C)c1ccccc1` (stereo not given), the growth with NCI-H23 lung is 26.6%; in the assay on NCI-H322M lung, 89.2%; in the assay with HOP-62 NSCLC, 78.2%; in the assay on NCI-H460 lung it was 64%; with HOP-92 NSCLC it was 48.4%; in the assay on NCI-H522 lung, 55.6%. For the same compound, the growth is 71.6% in the assay with A549/ATCC NSCLC; 79.3% in the assay with 786-0 renal; 72.9% in the assay with COLO 205 colon; 82.9% with DU-145 prostate; 26.2% in the assay with K-562 leukemia; 59.9% with MALME-3M melanoma. In addition, the growth in the assay with MDA-MB-231 breast was 62.9%; in the assay with RXF 393 renal, 89.6%; in the assay on SF-268 CNS, 70.4%; in the assay on SF-295 CNS, 52.2%; in the assay with SF-539 CNS it was 84%; in the assay with UACC-257 melanoma, 53%. The growth is 65.1% in the assay on M14 melanoma and 86.3% in the assay with HCT-15 colon.

With `Cn1c(=O)n(C)c2cc(CNCCNc3ccnc4cc(Cl)ccc34)ccc21`, the growth was 95.3% with NCI-H23 lung; 95.4% in the assay with NCI-H322M lung; 78.1% with HOP-62 NSCLC; 2.02% (active) in the assay on NCI-H460 lung; 55.9% in the assay with HOP-92 NSCLC; 94.9% in the assay with NCI-H522 lung. Moreover, the growth with A549/ATCC NSCLC was 70.3%; with 786-0 renal it was 1.49% (active); with COLO 205 colon, 55.1%; in the assay with DU-145 prostate, 74.8%; in the assay with K-562 leukemia, 5.18% (active); in the assay with MALME-3M melanoma, 43.6%. The growth with MDA-MB-231 breast is 62.5%; in the assay on RXF 393 renal, 52.1%; in the assay on SF-268 CNS it was 97.9%; in the assay with SF-295 CNS, -69.4% (active); with SF-539 CNS it was 58.9%; with UACC-257 melanoma, -61.8% (active). Also, the results for the growth in the assay on M14 melanoma and in the assay with HCT-15 colon were -52.8% (active) and 9.62% (active), respectively.

As to `COc1ccc(C(=O)C2CC2c2ccc(Cl)cc2)cc1` (stereo not given), the growth was 95.1% in the assay with NCI-H23 lung; 82.7% in the assay with NCI-H322M lung; 115% in the assay on HOP-62 NSCLC; 94.2% in the assay on NCI-H460 lung; 92.7% with HOP-92 NSCLC; 68.2% in the assay with NCI-H522 lung. Moreover, the growth in the assay with A549/ATCC NSCLC was 82.8%; in the assay with 786-0 renal it was 89%; in the assay with COLO 205 colon it was 106%; in the assay on DU-145 prostate, 97.5%; with K-562 leukemia it was 76.1%; in the assay on MALME-3M melanoma it was 94.8%. For the same compound, the growth is 86.4% in the assay with MDA-MB-231 breast; 95.5% with RXF 393 renal; 78.8% in the assay on SF-268 CNS; 141% in the assay with SF-295 CNS; 98.6% in the assay on SF-539 CNS; 94.2% with UACC-257 melanoma. Moreover, the growth is 92% with M14 melanoma and 97.9% in the assay with HCT-15 colon.

Take `CCOC(=O)c1c(C=O)nc2ccccc2c1/C=C/c1ccc(Cl)cc1`: the growth with NCI-H23 lung was 100%; in the assay with NCI-H322M lung it was 99.8%; in the assay on HOP-62 NSCLC, 103%; in the assay with NCI-H460 lung, 100%; in the assay with HOP-92 NSCLC, 92.8%; in the assay with NCI-H522 lung, 78.8%. Moreover, the growth in the assay with A549/ATCC NSCLC was 96.4%; in the assay with 786-0 renal, 106%; with COLO 205 colon, 119%; in the assay with DU-145 prostate it was 96.3%; with K-562 leukemia, 61.7%; in the assay with MALME-3M melanoma, 100%. Further, the growth was 87.7% in the assay on MDA-MB-231 breast; 99.5% in the assay with RXF 393 renal; 91.2% in the assay on SF-268 CNS; 101% in the assay on SF-295 CNS; 90.9% in the assay with SF-539 CNS; 105% with UACC-257 melanoma. In addition, the growth with M14 melanoma is 91.6%; in the assay on HCT-15 colon, 89.6%.

On to `CCCCOCc1cc(CN2CCN(C)CC2)c(O)c2ncccc12`, for which the growth was 60% with NCI-H23 lung; 53.9% in the assay on NCI-H322M lung; 32.9% in the assay with HOP-62 NSCLC; 21.9% in the assay on NCI-H460 lung; 57.9% with HOP-92 NSCLC; 24.9% with NCI-H522 lung. The growth was 35.9% in the assay with A549/ATCC NSCLC; 38.1% in the assay on 786-0 renal; 85.4% in the assay on COLO 205 colon; 63.9% with DU-145 prostate; 50.7% in the assay on K-562 leukemia; 93.4% with MALME-3M melanoma. For the same compound, the growth in the assay with MDA-MB-231 breast is 47.1%; in the assay on RXF 393 renal, 69%; with SF-268 CNS, 47.9%; with SF-295 CNS, 58.5%; in the assay with SF-539 CNS it was 53.3%; in the assay on UACC-257 melanoma, 51.4%. Besides, the results for the growth with M14 melanoma and in the assay with HCT-15 colon were 41.2% and 25.6%, respectively.

As for `COc1ccc(-c2nc(-c3ccccc3)c(-c3ccccc3)[nH]2)cc1OC1CCCCC1`, the growth is 89% in the assay on NCI-H23 lung; 84.9% with NCI-H322M lung; 105% in the assay on HOP-62 NSCLC; 88.3% with NCI-H460 lung; 69.6% with HOP-92 NSCLC; 88.3% with NCI-H522 lung. The growth in the assay with A549/ATCC NSCLC was 85.5%; with 786-0 renal, 102%; in the assay with COLO 205 colon it was 98.1%; in the assay on DU-145 prostate, 99.7%; in the assay with K-562 leukemia it was 81.4%; in the assay with MALME-3M melanoma it was 73%. Moreover, the growth with MDA-MB-231 breast was 67%; in the assay with RXF 393 renal, 105%; with SF-268 CNS, 84.4%; in the assay on SF-295 CNS it was 80.9%; in the assay on SF-539 CNS, 102%; in the assay on UACC-257 melanoma it was 93.8%. Further, the growth was 92.2% with M14 melanoma and 93.4% in the assay on HCT-15 colon.
